Screening results as filed in PubChem BioAssay.
Shown are actives, neighbours in structure and some others; about 21% of the full set was active somewhere.
Cycloheximide cs – Cycloheximide Counterscreen for Small Molecule Inhibitors of Shiga Toxin; max response, %; cell reporter, cycloheximide protein synthesis inhibition counterscreen; 300,000 compounds, 12% hits; in the data active = max response mostly above about 13%, no sharp cut-off; inactive = mostly below about 14%; also: read at 38.3 µM for the half of the compounds with a filed dose
Pf growth 96h – Primary qHTS for delayed death inhibitors of the malarial parasite plastid, 96 hour incubation | Potency, µM (top dose mostly 28.7 µM), actives largely listed as inhibitors | P. falciparum luciferase reporter growth, 96 h | AID 504834, 2011 | 320,000 compounds, 6.9% hits
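Luminescence readout: decreased luciferase signal marks inhibited growth of reporter-expressing P. falciparum in infected red cells (2% hematocrit, 0.05% parasitemia final), exposed to compound two generations (96 h, 37 C, 5% CO2).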
Shiga inhibitor – A qHTS for Small Molecule Inhibitors of Shiga Toxin; Vero cells, Shiga toxin protein synthesis inhibition reporter; inhibition, % at 38.7 µM; 290,000 compounds, 9.2% hits; AID 2315, 2010; in the data active = inhibition mostly above about 28%, no sharp cut-off; inactive = mostly below about 43%
Pf growth 48h – Primary qHTS for delayed death inhibitors of the malarial parasite plastid, 48 hour incubation; AID 504832, 2011; Potency, µM (series often up to 28.7 µM), actives largely listed as inhibitors; P. falciparum luciferase growth in erythrocytes, 48 h; 310,000 compounds, 5.9% hits
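Parasite viability was followed by luminescence of a genomically integrated firefly luciferase. Cultures held 0.1% parasitemia at 2% hematocrit (final), incubated under 5% CO2 at 37 C.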
Hits are given with their value; [ ] = another dose, or the depositor's remark. Unless noted, calls follow the shape of the dose curve; as a rule, active = well fitted inhibition curve with a large enough effect; inconclusive = small, poorly fitted or top-dose-only effect, or another doubt; inactive = no such curve, though single readings can be large or run the other way.

Screening COC(=O)C1=C(c2cccc(OCc3ccccc3)c2)C[C@@H]2CC[C@H]1N2C(=O)NCCCc1ccccc1 returned Pf growth 96h inconclusive and Pf growth 48h 9.3µM.
`Cc1ccc(N(CN2CCCC2=O)C(=O)c2ccc(C)c(C)c2)cc1` gave Cycloheximide cs 17, Pf growth 96h inconclusive, Shiga inhibitor inactive and Pf growth 48h inactive.
`COc1ccccc1CNC(=O)CSc1ccc(-c2ccncc2)nn1` gave Cycloheximide cs inactive, Pf growth 96h inactive, Shiga inhibitor inactive and Pf growth 48h inactive.
O=C(CCc1ccccc1)Nc1nccs1 was read as Cycloheximide cs 20, Pf growth 96h inactive and Pf growth 48h inactive.
For COc1cc(OC)c(NC(=O)N2CCOCC2)cc1Cl the results were Cycloheximide cs inactive, Pf growth 96h inactive, Shiga inhibitor inactive and Pf growth 48h inactive.
CC1=C(C(=O)NC2CC(C)(C)Cc3c2cnn3-c2cccc(F)c2)OCCO1 (stereo not drawn) was read as Cycloheximide cs inactive, Pf growth 96h inconclusive, Shiga inhibitor inactive and Pf growth 48h inactive.
For CCCc1ccc(C(=O)NNC(=O)c2ccc(Br)cc2)cc1 the results were Cycloheximide cs inactive, Pf growth 96h inactive, Shiga inhibitor inactive and Pf growth 48h inactive.
Screening CC1(C)Cc2cccc(OCC(=O)N3CCN(S(=O)(=O)c4ccccc4)CC3)c2O1 returned Cycloheximide cs inactive, Pf growth 96h 4.7µM, Shiga inhibitor inactive and Pf growth 48h inconclusive.
For COc1ccc(Cn2nnnc2C(c2ccccn2)N2CCN(c3cc(Cl)ccc3C)CC2)cc1 (stereo not drawn) the results were Cycloheximide cs inactive, Shiga inhibitor inactive and Pf growth 48h 11.7µM.
For Cc1ccc(SCC(=O)Nc2ccc(S(=O)(=O)Nc3nccs3)cc2)cc1 the results were Cycloheximide cs inactive, Pf growth 96h inactive, Shiga inhibitor inactive and Pf growth 48h inactive.
NCC(=O)Nc1ccc(Cl)cc1C(=O)c1ccc[nH]1 was read as Cycloheximide cs inactive, Pf growth 96h 5.2µM, Shiga inhibitor inactive and Pf growth 48h inconclusive.
Screening CC(C)c1ccc(N2C(=O)CC(Sc3ncccn3)C2=O)cc1 (stereo not drawn) returned Cycloheximide cs inactive, Pf growth 96h 2.08µM, Shiga inhibitor inactive and Pf growth 48h inactive.
CCCCCCCCCC[N+](C)(C)CCCCCCCCCC was read as Pf growth 96h 1.7µM and Pf growth 48h 1.7µM.
COC(CN1C(=O)C(O)=C(C(C)=O)C1c1ccccn1)OC (stereo not drawn) was read as Cycloheximide cs inactive, Pf growth 96h inactive, Shiga inhibitor inactive and Pf growth 48h inactive.
Screening CCN1CCN(c2nc3c(c(=O)[nH]c(=O)n3C)n2CCCc2ccccc2)CC1 returned Cycloheximide cs inactive, Pf growth 96h inactive, Shiga inhibitor inactive and Pf growth 48h inactive.
`Cc1nonc1OCCNc1ccc([N+](=O)[O-])c2cccnc12` gave Cycloheximide cs inactive, Pf growth 96h inconclusive, Shiga inhibitor inactive and Pf growth 48h inactive.
Screening CCc1ccc(C(C)NC(=O)c2ccc(F)cc2)cc1 (stereo not drawn) returned Cycloheximide cs inactive, Pf growth 96h inactive[5.75 µM], Shiga inhibitor inactive and Pf growth 48h inactive.
Screening CCOC(=O)c1cc(-c2cc3ccccc3o2)n[nH]1 returned Cycloheximide cs inactive, Pf growth 96h inactive, Shiga inhibitor inactive and Pf growth 48h inactive.
For CC1CCN(c2nc3c(c(=O)n(C)c(=O)n3C)n2Cc2ccccc2)CC1 the results were Cycloheximide cs inactive, Pf growth 96h inconclusive, Shiga inhibitor inactive and Pf growth 48h 13.1µM.
Screening Cc1cccc(NC(=O)CSc2ccc(-c3cccnc3)nn2)c1 returned Cycloheximide cs inactive, Pf growth 96h 12µM, Shiga inhibitor inactive and Pf growth 48h inconclusive.
`COc1ccc(S(=O)(=O)N2CCCC2=O)cc1N(C)S(C)(=O)=O` gave Cycloheximide cs inactive, Pf growth 96h inconclusive, Shiga inhibitor inactive and Pf growth 48h inactive.
O=C(Nc1ccc2c(c1)OCO2)Nc1ccccn1 was read as Cycloheximide cs 54.8, Pf growth 96h inactive, Shiga inhibitor 99.2 and Pf growth 48h inactive.
For CC(NCC(=O)Nc1cc(S(=O)(=O)N2CCOCC2)ccc1N1CCOCC1)c1ccco1 (stereo not drawn) the results were Pf growth 96h 5.86µM and Pf growth 48h inconclusive.
CCC1=C(OC(=O)N(CC)CC)N2C(=O)OC(=NCCc3c[nH]c4ccccc34)[C@]2(C)[C@H]2C1=CC[C@H]1C(=O)N(CC(=O)OC)C(=O)[C@H]12 was read as Cycloheximide cs inactive, Pf growth 96h 15µM, Shiga inhibitor inactive and Pf growth 48h 9.3µM.
For CCCn1nnc(NC(=O)COc2ccc(Cl)cc2)n1 the results were Cycloheximide cs inactive, Pf growth 96h inactive, Shiga inhibitor inactive and Pf growth 48h inactive.
CN(Cc1ccccc1)C(=O)CN1C(=O)NC(C)(c2ccc(Cl)cc2)C1=O (stereo not drawn) was read as Cycloheximide cs inactive, Pf growth 96h inactive, Shiga inhibitor inactive and Pf growth 48h inactive.
Cc1cc(OCC(=O)Nc2ccccn2)c2c(C)cc(=O)oc2c1 was read as Cycloheximide cs inactive, Pf growth 96h inactive, Shiga inhibitor inactive and Pf growth 48h inactive.
Screening Cc1cc(NC(=O)COC(=O)C(C)Oc2ccc(Cl)cc2Cl)no1 (stereo not drawn) returned Cycloheximide cs inactive, Pf growth 96h inactive, Shiga inhibitor inactive and Pf growth 48h inactive.
For CC(=O)N1CCc2cc(S(=O)(=O)C(C)CC(=O)Nc3ccc(OC(F)(F)F)cc3)ccc21 (stereo not drawn) the results were Cycloheximide cs 29, Pf growth 96h inactive, Shiga inhibitor inactive and Pf growth 48h inactive.
For c1cc2c(cc1Nc1nc(-c3ccc4c(c3)OCO4)cs1)OCCO2 the results were Cycloheximide cs 64, Pf growth 96h inactive, Shiga inhibitor 78 and Pf growth 48h inactive.
CC(=O)c1c(C)[nH]c(C(=O)NCCc2cccc(C)c2)c1C was read as Cycloheximide cs 45, Shiga inhibitor 80 and Pf growth 48h inactive.
For Cc1ccc2oc(=O)c3cc(C(=O)NCCCN4CCN(C)CC4)sc3c2c1 the results were Cycloheximide cs inactive, Pf growth 96h inactive, Shiga inhibitor inactive and Pf growth 48h inactive.
Cc1ccc(CN2C(=O)C(Cc3ccccc3)Nc3ncnc(N4CCCCC4)c32)cc1 (stereo not drawn) was read as Pf growth 96h 4.7µM and Pf growth 48h 1.7µM.
O=S(=O)(NN1CCOCC1)c1ccc(Cl)s1 was read as Cycloheximide cs inactive, Pf growth 96h inconclusive, Shiga inhibitor inactive and Pf growth 48h inactive[5.75 µM].
COC(=O)C1=C(c2ccc(-c3ccccc3)c(F)c2)C[C@@H]2CC[C@H]1N2C(=O)NC1CC1 was read as Pf growth 96h 2.94µM and Pf growth 48h 4.65µM.
COc1ccc(N=c2oc3ccc(OC)cc3cc2-c2nc3ccccc3[nH]2)cc1 was read as Cycloheximide cs 27.5, Pf growth 96h inactive, Shiga inhibitor 161.7 and Pf growth 48h inactive.
`O=C(NCc1cccs1)Nc1ccc(Cl)cc1` gave Cycloheximide cs 45.4, Pf growth 96h inactive, Shiga inhibitor 60.8 and Pf growth 48h inactive.
`COc1cc(-c2n[nH]c(=S)n2-c2ccc(C)cc2)cc(OC)c1OC` gave Cycloheximide cs 17.4, Pf growth 96h inactive, Shiga inhibitor inactive and Pf growth 48h inactive.
`O=C(CSc1ccc(-c2nc3ccccc3[nH]2)cn1)Nc1ccc2c(c1)OCCO2` gave Cycloheximide cs 18, Pf growth 96h inactive, Shiga inhibitor inactive and Pf growth 48h inactive.
Screening COc1ccccc1OCCCOc1c(C)cc(C)cc1Br returned Cycloheximide cs inactive, Pf growth 96h inconclusive, Shiga inhibitor inactive and Pf growth 48h inconclusive.
